Experimental data reported in PMC4336329 (PLoS ONE, 2015).
Out of some 310,000 compounds screened, about 14,000 (4.5%) showed an effect of 50% or more. The effect is printed as a negative number. The full list was thinned out, with strong results kept by preference.

Target: human ether-à-go-go-related gene (hERG) potassium channel (human, UniProt Q12809)
Assay: primary screen, population patch clamp on CHO cells stably expressing hERG; higher = less effect of the substance
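Further: peak tail current of the secondary pulse compared with the same well before compound.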

human ether-à-go-go-related gene (hERG) potassium channel, sequence (Q12809 whole entry, looked up): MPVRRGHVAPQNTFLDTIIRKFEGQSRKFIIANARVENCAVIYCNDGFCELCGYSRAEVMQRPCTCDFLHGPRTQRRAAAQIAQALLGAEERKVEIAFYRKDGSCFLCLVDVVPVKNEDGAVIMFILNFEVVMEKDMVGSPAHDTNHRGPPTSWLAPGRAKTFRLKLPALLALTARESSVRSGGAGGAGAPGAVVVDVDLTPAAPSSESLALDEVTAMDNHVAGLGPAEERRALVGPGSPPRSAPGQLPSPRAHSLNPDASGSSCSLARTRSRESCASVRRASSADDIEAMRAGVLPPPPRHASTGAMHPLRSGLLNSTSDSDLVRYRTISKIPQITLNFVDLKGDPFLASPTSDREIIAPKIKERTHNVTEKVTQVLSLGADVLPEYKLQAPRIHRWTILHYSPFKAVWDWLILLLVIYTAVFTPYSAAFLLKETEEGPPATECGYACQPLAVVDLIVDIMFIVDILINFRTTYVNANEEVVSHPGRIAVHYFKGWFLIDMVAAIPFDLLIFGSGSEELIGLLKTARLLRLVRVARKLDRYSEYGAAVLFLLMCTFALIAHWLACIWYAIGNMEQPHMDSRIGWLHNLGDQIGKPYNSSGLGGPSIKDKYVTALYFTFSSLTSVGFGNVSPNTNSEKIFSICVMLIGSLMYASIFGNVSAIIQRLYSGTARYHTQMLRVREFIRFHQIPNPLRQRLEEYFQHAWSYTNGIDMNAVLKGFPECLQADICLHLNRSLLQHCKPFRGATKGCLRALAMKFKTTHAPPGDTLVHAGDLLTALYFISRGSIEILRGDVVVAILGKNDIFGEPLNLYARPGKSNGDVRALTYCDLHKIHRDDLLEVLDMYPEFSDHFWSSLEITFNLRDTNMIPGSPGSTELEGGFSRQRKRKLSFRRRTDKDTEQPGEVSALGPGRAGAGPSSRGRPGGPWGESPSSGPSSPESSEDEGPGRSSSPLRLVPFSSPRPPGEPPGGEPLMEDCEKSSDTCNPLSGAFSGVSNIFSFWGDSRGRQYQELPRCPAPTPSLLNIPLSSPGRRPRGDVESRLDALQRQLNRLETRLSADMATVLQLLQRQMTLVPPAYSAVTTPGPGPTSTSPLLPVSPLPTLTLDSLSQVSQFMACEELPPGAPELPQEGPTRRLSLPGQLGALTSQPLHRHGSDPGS

| Structure (SMILES) | hERG current change (%, negative = inhibition) at 10uM |
| --- | --- |
| CCCCOc1ccc(NC(=O)CSc2nnnn2C)cc1 | -2.43% |
| O=C(NCc1ccccc1Cl)C1=CC=CN2CCS(=O)(=O)N=C12 | -11.1% |
| O=C(CCNC(=O)c1ccc([N+](=O)[O-])cc1)Nc1cccc(S(=O)(=O)N2CCCCC2)c1 | -55.2% |
| COc1ccc(CC(=O)NCC2CCCN(Cc3ccc(F)cc3F)C2)cc1 (centres unmarked) | -17.5% |
| Cc1cc(C)n(CC(=O)NNC(=O)c2ccc(NC(=O)CC#N)cc2)n1 | 5.56% |
| CCCC1=Nc2cc(C(=O)N3CCC(C(N)=O)CC3)ccc2Sc2ccccc21 | 4.75% |
| O=C(COc1ccccc1)N1CCN(C(=O)c2cccc(F)c2)CC1 | -7.92% |
| Cc1cc(SCC(=O)OCC(=O)N(C)c2ccccc2)nc2ccccc12 | -22.8% |
| CCOc1ccc(N2CC(C(=O)Oc3ccccc3)CC2=O)cc1 (centres unmarked) | -10.9% |
| CC1=CC(=O)CC(C)(C)C1(O)/C=C/C(C)=C/C(=O)O (centres unmarked) | 5.43% |
| O=C(CN1CCCC1)NCC(=O)Nc1ccc(F)cc1 | 8.87% |
| COc1cc(C(=O)OCC(=O)Nc2ccc(C)cc2)cc(OC)c1OC | 28.7% |
| COc1ccccc1N1CCN(/N=C/c2ccc(C(=O)O)cc2)CC1 | 16.3% |
| CCOC(=O)N1CCN(C(=O)c2cc3c(s2)-c2c(C)cccc2OC3)CC1 | -15.5% |
| CC1CCCC(NC(=O)CCn2c(=O)oc3ccccc32)C1C (centres unmarked) | -18.4% |
| CCOc1cc(CNC(CC)CO)ccc1OCC(=O)Nc1cccc(C(F)(F)F)c1 (centres unmarked) | -68.3% |
| COC(=O)c1[nH]c2ccc(C)cc2c1NC(=O)C(C)N1CCN(C2CCCCC2)CC1 (centres unmarked) | -77% |
| O=C(NCCCn1ccnc1)c1nn2c(C(F)(F)F)cc(-c3ccccc3)nc2c1Cl | -29.6% |
| NC(=O)c1cc([N+](=O)[O-])ccc1NCc1ccccn1 | -73.8% |
| CCN1CCN(CCCN(Cc2ccco2)C(=S)Nc2cccc(Cl)c2C)CC1 | -61.2% |
| CN1C2C=C(N(CCc3ccccc3)C(=O)c3ccc(Cl)cc3)CC1CC2.Cl (centres unmarked) | -74.8% |
| Cc1nn(C)c(C)c1S(=O)(=O)N(CC(=O)Nc1ccc2c(c1)OCO2)c1ccc(C(C)C)cc1 | 7.38% |

| Structure (SMILES) | hERG current change (%, negative = inhibition) at 10uM |
| --- | --- |
| Cc1cccc(/C=C2/Sc3ccc(C(=O)NCCCN4CCOCC4)cc3NC2=O)c1 | -25.3% |
| CO/N=C(\N)c1nonc1N | 0.407% |
| CC(=O)N1c2c(cc(Br)cc2S(=O)(=O)NCc2ccccc2)CC1C (centres unmarked) | -35.5% |
| CC1=CC(C)(C)Nc2ccc(OC(=O)CCN3C(=O)c4ccccc4C3=O)cc21 | 0.14% |
| O=C(c1ccc2nc[nH]c2c1)N1CCN(S(=O)(=O)c2cccc(F)c2)CC1 | 12% |
| CCCCNc1c(-c2ccc(OC)c(SC3CCCCC3)c2)nc2cc(C)ccn12.O=C(O)C(F)(F)F | 12.6% |
| COc1ccc(OC)c(Nc2cc(-c3ccccc3)nc(N)n2)c1 | -55.9% |
| COC(=O)CSc1nnc(COc2ccc3ccccc3c2)o1 | 19% |
| C=CCN1C(=O)C2(C(C(=O)c3ccc(C)o3)=C(O)C(=O)N2CCCN2CCOCC2)c2ccccc21 (centres unmarked) | 3.04% |
| Cn1nc(C(=O)Nc2ccccc2N2CCOCC2)ccc1=O | -24.4% |
| Cc1ccc(S(=O)(=O)N(CC(=O)Nc2ccccc2C(=O)O)c2ccc(Cl)cc2)cc1 | 13.6% |
| O=[N+]([O-])c1cccc2c(Cl)ccnc12 | -0.808% |
| COC(=O)c1ccc(-n2cnc(Cl)n2)c(F)c1 | -7.27% |
| O=C(N/N=C/c1ccc[nH]1)c1cc(-c2cccs2)nc2ccccc12 | 0.659% |
| Cc1occc1C(=O)Nc1ccc(Br)cc1F | 2.03% |
| COc1cccc(-c2nn(-c3ccccc3)cc2CN2CCCO2)c1 | -5.81% |
| C=C(C)[C@@H]1CC=C(CN2CCC(N3CCC(C(=O)N4CCCC4)CC3)CC2)CC1 | -82.2% |
| COc1ccc(S(=O)(=O)Cc2ccc(C(=O)N3CCOCC3)o2)cc1 | 1.23% |
| COc1ccc(NC(=S)NC23CC4CC(CC(C4)C2)C3)cc1OC | 3.45% |
| CC1CC(C)CN(C(=O)/C(=C\c2ccccc2)c2ccccc2)C1 (centres unmarked) | -27.4% |
| CC1CN(CCOc2ccc(F)cc2)CC(C)O1.O=C(O)C(=O)O (centres unmarked) | 6.81% |
| COc1ccc(C(=O)Nc2ccc(NC(=O)c3ccccc3)cc2)cc1S(=O)(=O)N1CCOCC1 | 16.6% |
